# Measured values taken from the supplement of paper PMC6555819.
# Columns and labels:
# Experiment in all cases: PBM binding z-score (relative to random genomic background probes); higher = stronger binding; sequences stand for … in GC…GCGATTGACAGCGTAGAATGAAGG
# [1] = tested on: FXR:RXRa (NR concentration 270 nM, RXRa partner concentration 90 nM)
# Method in brief: (§1)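 Regression normalization was applied to scanned fluorescence from custom Agilent 4×180K protein-binding microarrays. Before scanning, arrays were incubated 1 h with ligand-free nuclear receptor dimers, and binding was detected with antibodies against each partner (one per run). Binding z-scores use the random background probes as reference.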
# [2] = tested on: LXRa:RXRa (NR concentration 270 nM, RXRa partner concentration 90 nM)
# Method in brief: as §1
# [3] = tested on: LXRa homodimer (NR concentration 270 nM)
# Method in brief: as §1
# [4] = tested on: LXRb:RXRa (NR concentration 270 nM, RXRa partner concentration 90 nM)
# Method in brief: as §1
# [5] = tested on: LXRb homodimer (NR concentration 270 nM)
# Method in brief: as §1
# [6] = tested on: PPARa:RXRa (NR concentration 270 nM, RXRa partner concentration 90 nM)
# Method in brief: as §1
# [7] = tested on: PPARg:RXRa (NR concentration 180 nM, RXRa partner concentration 90 nM)
# Method in brief: as §1
# [8] = tested on: PPARg:RXRa 270nM:90nM, anti-RXR (NR concentration 270 nM, RXRa partner concentration 90 nM)
# Method in brief: as §1
# [9] = tested on: PPARg:RXRa 30nM:10nM, anti-RXR (NR concentration 30 nM, RXRa partner concentration 10 nM)
# Method in brief: as §1
# [10] = tested on: PPARg:RXRa 90nM:30nM, anti-RXR (NR concentration 90 nM, RXRa partner concentration 30 nM)
# Method in brief: as §1
# [11] = tested on: PPARg:RXRa DBDmut IVT, anti-RXR (DBD mutation: RXRa K156A/R161A, NR concentration 270 nM, RXRa partner concentration 90 nM)
# Method in brief: as §1
# [12] = tested on: PPARg:RXRa IVT, anti-PPARg (NR concentration 270 nM, RXRa partner concentration 90 nM)
# Method in brief: as §1
# [13] = tested on: PPARg DBDmut:RXRa IVT, anti-PPARg (DBD mutation: PPARg1 K132A/R137A, NR concentration 270 nM, RXRa partner concentration 90 nM)
# Method in brief: as §1
# [14] = tested on: PPARg DBDmut IVT, anti-PPARg (DBD mutation: PPARg1 K132A/R137A, NR concentration 270 nM)
# Method in brief: as §1
# [15] = tested on: PPARg homodimer (NR concentration 180 nM)
# Method in brief: as §1
# [16] = tested on: PXR:RXRa (NR concentration 270 nM, RXRa partner concentration 90 nM)
# Method in brief: as §1
# [17] = tested on: PXR homodimer (NR concentration 270 nM)
# Method in brief: as §1
# [18] = tested on: RARa:RXR (NR concentration 270 nM, RXRa partner concentration 90 nM)
# Method in brief: as §1
# [19] = tested on: RARa homodimer (NR concentration 270 nM)
# Method in brief: as §1
# [20] = tested on: RARb:RXRa (NR concentration 270 nM, RXRa partner concentration 90 nM)
# Method in brief: as §1
Sequence,PBM binding z-score [1],PBM binding z-score [2],PBM binding z-score [3],PBM binding z-score [4],PBM binding z-score [5],PBM binding z-score [6],PBM binding z-score [7],PBM binding z-score [8],PBM binding z-score [9],PBM binding z-score [10],PBM binding z-score [11],PBM binding z-score [12],PBM binding z-score [13],PBM binding z-score [14],PBM binding z-score [15],PBM binding z-score [16],PBM binding z-score [17],PBM binding z-score [18],PBM binding z-score [19],PBM binding z-score [20]
CTACCAAGGTGAACAAGGTCGCTGATTACTATTC,1.1,1.05,-0.405,1.37,-0.68,2.38,1.17,1.36,-0.0103,0.78,2.41,2.81,0.217,0.423,0.663,1.7,0.349,1.89,-0.144,2.17
TCGAGTAGGTTCGGGGCATTCAGAATGGCGTCGA,-0.238,-0.318,-0.554,-0.184,-1.07,0.187,-0.622,0.0439,0.452,0.234,0.529,-0.193,-0.804,-0.918,-0.546,-0.101,-0.4,-0.0228,-1.08,0.221
CCTACTGGGCCATCACGTCATTGATATCAACGTT,-0.11,-0.114,-0.158,0.0401,-0.225,0.509,0.963,1.09,0.356,0.648,4.36,3.56,0.399,0.151,0.3,-0.248,0.0325,0.0611,-0.31,0.25
CCACCAAGGTGAACAAGGTCGTTGATTACTATTC,1.47,1.57,0.468,2.04,-0.359,2.63,1.21,1.23,-0.313,0.583,2.14,2.55,0.528,0.567,1.61,3.17,2.75,2.58,0.52,2.37
GGAACGAGGGCAAGTGGATAGCAGAGTTTGATGG,0.68,0.618,-0.0905,0.0624,-0.475,1.36,1.21,1.21,-0.127,0.598,3.83,2.95,0.27,0.066,0.34,0.612,0.421,0.505,-0.0317,2.65
CCGACTGGGGCCAAGGTTACCATACTCAGTACGA,0.714,0.334,-0.174,0.728,-0.267,1.91,3.85,4.51,1.74,3.8,0.261,1.58,-1.03,-0.715,0.238,0.644,0.142,1.14,-0.0443,1.77
CCTCGGAGGACAACAGGCGGTCAGAGCTGCCAGA,-0.211,-0.0211,0.394,-0.76,-1.15,-0.468,-0.327,-0.898,-0.775,-1.03,-0.178,-0.851,-1.43,-1.37,-0.158,-0.464,-0.435,-0.312,-0.034,1.61
TAGCCTAGGTCATGCGAGCCAGTATAGTGTCGGC,4.25,2.95,0.265,1.8,0.134,3.6,2.35,2.43,0.259,1.24,1.99,2.77,0.571,0.0763,1.17,1.38,-0.628,2.33,-0.182,3.72
AATACAGGGTCATCATAGGCCAGAGTACGCACAG,6.85,6.83,2.28,4.77,1.57,5.63,6.31,5.66,2.51,4.41,2.62,3.98,1.5,0.916,1.8,4.42,1.01,4.65,1.25,4.25
CGAACTAGGTCAGAACAGGTCAGTGAAGGATGAT,2.92,2.65,0.47,1.69,-0.091,3.73,5.27,4.8,1.67,4.11,7.05,7.16,1.14,1.73,1.66,3.32,0.18,2.3,0.424,3.57
CCTCGGAGGACATAAGGTCAGAGCTGTCCGCTTT,2.39,2.6,0.959,1.75,-0.328,2.45,0.338,0.85,-0.243,0.319,0.213,0.303,-1,-1.59,1.72,2.42,-0.0342,3.08,0.792,3.4
CCTTATGGGTCACTCCAGGTTATAGCATCGGAGT,3.67,7.24,1.43,4.49,-0.105,3.92,4.6,4.39,1.84,3.6,5.51,5.56,1.27,1.01,1.61,4.22,0.18,2.9,0.657,3.35
ATATGTAGGTTAGCTGGGCTCATTCAGACTAGGC,-0.0917,-0.146,-0.339,-0.294,-0.171,1.98,2.71,2.34,0.752,1.5,6.55,5.57,1.42,1.63,0.611,-0.0149,-0.367,0.11,0.493,0.456
TCTATTAGTCGATTAGGGCAACCGAAACAGCGGA,0.523,0.509,0.385,0.608,0.293,0.759,0.292,2.12,3.61,2.99,2.06,1.15,1.13,0.942,0.0705,0.419,-0.106,0.574,0.642,0.697
ATCTCTAGGTAAAAGTTTAGTGAATCCCGAGGAT,0.336,0.276,0.317,0.0669,1.09,2.34,3.7,4.99,2.89,5.11,2.01,2.09,0.984,0.97,0.897,0.34,0.253,0.103,0.693,0.667
GCTTTTAGATCAAGGTTAAGAAAGACTAAGCTAA,0.411,1.15,-0.245,0.993,0.252,1.49,0.495,1.1,0.053,0.706,0.974,0.787,0.785,0.404,0.294,0.507,0.294,1.07,0.203,1.04
ATCTCTAGGGAAAAGTTCAGTGAATCCCGAGGAT,-0.0297,0.401,0.405,0.302,0.328,2.67,4.59,5.66,3.84,5.64,-0.096,1.64,0.313,0.383,0.686,1.42,0.706,0.616,0.196,1.77
CGTCAAAGTGCAAGGTAACGTAACAGAAAGCAGC,0.00612,0.219,-0.312,0.159,-0.589,0.731,0.773,0.593,-0.0711,0.326,0.0283,0.682,-0.0131,-0.0811,0.153,0.149,-0.225,0.344,-0.0833,2.05
TCTTGTAGATCAAGCAGGTTATGAAAGCCTGAGT,0.147,0.219,-0.495,0.124,-0.429,0.732,-0.162,1.27,2.34,1.89,1.29,0.311,0.244,0.263,-0.854,0.4,0.201,0.334,-0.519,0.176
CCGACTGGGGCAAAGTTACCATAACGCACAGCCA,-0.19,-0.516,-0.498,-0.362,-0.945,1.6,4.27,5,3.18,4.86,3.71,3.42,-0.241,-0.589,0.229,-0.542,-0.263,-0.168,-0.168,0.462
GCTAGCAGACCATTTGGGTCACTCAATGACGGGC,-0.199,-0.301,-0.619,-0.213,-1.15,0.904,0.52,-0.0173,-0.573,-0.229,0.216,0.941,-0.491,-0.941,-0.202,0.0959,-0.826,0.598,-0.667,0.935
ATACCAAGGTGACCGTGAGGTCGTTGATACTAAC,3.38,2.05,0.765,2.02,-0.023,2.4,1.44,1.39,0.228,0.726,1.21,2.77,0.39,0.266,1.4,3.8,1.45,3.05,0.22,2.46
ACTAGCAGGCCAAGATTGGGTCACTCAAACAAAG,-0.0447,-0.288,-0.493,0.338,-0.861,1.33,0.272,0.402,-0.526,-0.361,0.594,1.6,-0.903,-0.363,0.0638,0.192,-0.441,0.988,-0.597,1.47
CGAACGAGGGCATGAGTTGAGAGCAAATGCCGAT,0.636,0.355,-0.664,0.203,-1,1.65,1.42,1.4,0.0136,0.958,3.19,2.16,-0.212,-0.733,-0.198,0.363,-0.12,0.437,-0.617,2.05
CGAACTAGGTCATCCAGGACAGAGAATACATTGA,4.18,2.74,0.462,2.08,0.0984,4.79,7.72,6.45,3.83,5.81,8.15,8.34,2.22,1.68,1.64,1.97,1.05,2.45,0.545,3.79
CGAAATAGGTCATTGACAGGACAGTGAATAGTAA,6.1,5.06,1.3,3.58,0.828,5.64,6.83,6.73,4.21,6.12,7.51,7.87,3.54,2.18,3.02,3.03,0.444,4.06,1.24,4.3
CCTACTGGGCTATCAGGTCATTGATATCAACGTT,1.15,0.988,0.914,1.16,-0.189,2.01,1.45,2.47,0.664,2.01,3.17,4.19,0.0312,-0.392,0.841,1.33,0.575,1.41,0.294,1.55
CCTACTGGGCCATTCAGAGGTCATAGATCATATG,2.57,4,5.67,3.75,0.161,3.83,2.65,3.2,1.2,2.48,4.09,4.44,0.601,-0.0592,2.01,4.2,1.2,4.42,0.421,2.97
CCTTACGGGTTACTGACAGGTTATAGCATTTGGA,0.701,2.51,0.282,1.34,-0.567,1.78,0.373,1.24,0.114,0.535,1.04,0.57,-0.172,-0.367,1.21,0.825,0.22,1.51,0.545,0.924
